In ChEMBL document CHEMBL1961873, “Compounds: GSK PKIS; Assays: Nanosyn kinase panel” (2012) one finds inhibition data, which are given here for 6 molecules.

In assay [1] the target is Tyrosine-protein kinase CSK (Homo sapiens) (UniProt P41240). To be noted: at 1 µM.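 Also: each value is an averaged inhibition reading.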
Assay [2] deals with T1, Discoidin domain-containing receptor 2 (Homo sapiens) (UniProt Q16832).
T1 sequence (whole entry): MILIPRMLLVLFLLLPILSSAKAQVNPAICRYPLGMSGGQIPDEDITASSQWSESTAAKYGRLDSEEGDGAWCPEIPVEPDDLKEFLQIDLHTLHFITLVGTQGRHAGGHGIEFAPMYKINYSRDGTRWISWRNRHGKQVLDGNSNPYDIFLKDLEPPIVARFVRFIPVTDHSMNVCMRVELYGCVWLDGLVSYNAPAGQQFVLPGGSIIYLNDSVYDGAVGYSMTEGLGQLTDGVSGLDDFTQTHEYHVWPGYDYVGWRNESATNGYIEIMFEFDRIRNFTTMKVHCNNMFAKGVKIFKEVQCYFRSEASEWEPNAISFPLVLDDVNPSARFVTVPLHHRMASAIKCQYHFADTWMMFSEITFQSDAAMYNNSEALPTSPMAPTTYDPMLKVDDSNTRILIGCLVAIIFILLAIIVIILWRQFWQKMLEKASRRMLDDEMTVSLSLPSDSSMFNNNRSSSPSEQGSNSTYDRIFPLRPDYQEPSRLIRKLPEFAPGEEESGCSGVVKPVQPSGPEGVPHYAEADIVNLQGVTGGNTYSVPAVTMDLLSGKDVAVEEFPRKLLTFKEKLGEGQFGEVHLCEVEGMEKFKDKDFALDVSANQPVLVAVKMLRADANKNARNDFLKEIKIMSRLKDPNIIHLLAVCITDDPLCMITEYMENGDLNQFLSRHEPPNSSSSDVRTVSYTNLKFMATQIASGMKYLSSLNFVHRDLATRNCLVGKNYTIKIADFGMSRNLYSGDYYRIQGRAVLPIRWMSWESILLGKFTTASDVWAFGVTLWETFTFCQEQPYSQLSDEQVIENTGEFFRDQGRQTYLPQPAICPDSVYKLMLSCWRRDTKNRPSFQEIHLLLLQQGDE
The settings on record: at 0.1 µM.

In assay [3] the target is T1, Discoidin domain-containing receptor 2 (Homo sapiens). To be noted: at 1 µM.
For assay [4], the target named is Epidermal growth factor receptor (Homo sapiens) (UniProt P00533). The settings on record: at 0.1 µM.
Assay [5] shares this target. To be noted: at 1 µM.
The subject of assay [6] is Epidermal growth factor receptor (Homo sapiens), P00533 [L858R]. The settings on record: at 0.1 µM.
Assay [7] has the same test system. To be noted: at 1 µM.
Assay [8] deals with Epidermal growth factor receptor (Homo sapiens), P00533 [L861Q]. The settings on record: at 0.1 µM.
For assay [9] the test system is unchanged. The settings on record: at 1 µM.
The test system of assay [10] is Epidermal growth factor receptor (Homo sapiens), P00533 [T790M]. To be noted: at 0.1 µM.
Assay [11] shares this test system. To be noted: at 1 µM.
For assay [12], the system named is Epidermal growth factor receptor (Homo sapiens), P00533 [L858R,T790M]. The settings on record: at 0.1 µM.
Assay [13] has the same test system. The settings on record: at 1 µM.
Assay [14] deals with Ephrin type-A receptor 2 (Homo sapiens) (UniProt P29317). To be noted: at 0.1 µM.
The target is the same in assay [15]. The settings on record: at 1 µM.
Assay [16] addresses T2, Ephrin type-A receptor 3 (Homo sapiens) (UniProt P29320).
T2 sequence (whole entry): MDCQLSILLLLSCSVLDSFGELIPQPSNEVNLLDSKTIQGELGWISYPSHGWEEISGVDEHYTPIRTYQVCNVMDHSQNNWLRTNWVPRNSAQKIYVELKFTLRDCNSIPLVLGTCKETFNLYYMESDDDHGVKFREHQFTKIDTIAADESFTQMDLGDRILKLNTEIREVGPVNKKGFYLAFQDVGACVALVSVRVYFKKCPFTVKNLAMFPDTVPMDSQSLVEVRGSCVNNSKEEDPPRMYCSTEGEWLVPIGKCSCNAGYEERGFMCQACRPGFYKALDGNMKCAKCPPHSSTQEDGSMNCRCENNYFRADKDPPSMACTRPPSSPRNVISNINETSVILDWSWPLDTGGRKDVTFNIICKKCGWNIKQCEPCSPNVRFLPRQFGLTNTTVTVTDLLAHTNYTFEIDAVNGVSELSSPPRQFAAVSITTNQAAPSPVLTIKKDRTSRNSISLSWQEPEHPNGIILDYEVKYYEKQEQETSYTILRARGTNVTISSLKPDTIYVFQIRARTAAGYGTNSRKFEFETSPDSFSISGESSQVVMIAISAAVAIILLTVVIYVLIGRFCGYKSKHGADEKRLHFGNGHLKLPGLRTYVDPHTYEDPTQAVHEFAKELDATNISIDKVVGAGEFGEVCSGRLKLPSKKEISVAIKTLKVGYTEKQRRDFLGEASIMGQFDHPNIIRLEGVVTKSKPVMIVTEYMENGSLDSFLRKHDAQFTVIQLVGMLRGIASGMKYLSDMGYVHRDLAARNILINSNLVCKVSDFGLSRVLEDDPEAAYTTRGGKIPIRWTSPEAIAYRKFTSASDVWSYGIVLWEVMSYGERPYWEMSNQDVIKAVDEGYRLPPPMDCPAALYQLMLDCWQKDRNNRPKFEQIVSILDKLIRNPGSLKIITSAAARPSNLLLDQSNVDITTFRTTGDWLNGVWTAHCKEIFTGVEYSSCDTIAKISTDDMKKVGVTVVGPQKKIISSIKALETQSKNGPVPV
To be noted: at 0.1 µM.

Assay [17] concerns the target T2, Ephrin type-A receptor 3 (Homo sapiens). To be noted: at 1 µM.
The target of assay [18] is Ephrin type-A receptor 4 (Homo sapiens) (UniProt P54764). To be noted: at 0.1 µM.
Assay [19] shares this target. To be noted: at 1 µM.
Assay [20] has as its target T3, Ephrin type-B receptor 2 (Homo sapiens) (UniProt P29323).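 Also: reported as mean inhibition of EPHB2, from the GSK PKIS dataset.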
T3 sequence (whole entry): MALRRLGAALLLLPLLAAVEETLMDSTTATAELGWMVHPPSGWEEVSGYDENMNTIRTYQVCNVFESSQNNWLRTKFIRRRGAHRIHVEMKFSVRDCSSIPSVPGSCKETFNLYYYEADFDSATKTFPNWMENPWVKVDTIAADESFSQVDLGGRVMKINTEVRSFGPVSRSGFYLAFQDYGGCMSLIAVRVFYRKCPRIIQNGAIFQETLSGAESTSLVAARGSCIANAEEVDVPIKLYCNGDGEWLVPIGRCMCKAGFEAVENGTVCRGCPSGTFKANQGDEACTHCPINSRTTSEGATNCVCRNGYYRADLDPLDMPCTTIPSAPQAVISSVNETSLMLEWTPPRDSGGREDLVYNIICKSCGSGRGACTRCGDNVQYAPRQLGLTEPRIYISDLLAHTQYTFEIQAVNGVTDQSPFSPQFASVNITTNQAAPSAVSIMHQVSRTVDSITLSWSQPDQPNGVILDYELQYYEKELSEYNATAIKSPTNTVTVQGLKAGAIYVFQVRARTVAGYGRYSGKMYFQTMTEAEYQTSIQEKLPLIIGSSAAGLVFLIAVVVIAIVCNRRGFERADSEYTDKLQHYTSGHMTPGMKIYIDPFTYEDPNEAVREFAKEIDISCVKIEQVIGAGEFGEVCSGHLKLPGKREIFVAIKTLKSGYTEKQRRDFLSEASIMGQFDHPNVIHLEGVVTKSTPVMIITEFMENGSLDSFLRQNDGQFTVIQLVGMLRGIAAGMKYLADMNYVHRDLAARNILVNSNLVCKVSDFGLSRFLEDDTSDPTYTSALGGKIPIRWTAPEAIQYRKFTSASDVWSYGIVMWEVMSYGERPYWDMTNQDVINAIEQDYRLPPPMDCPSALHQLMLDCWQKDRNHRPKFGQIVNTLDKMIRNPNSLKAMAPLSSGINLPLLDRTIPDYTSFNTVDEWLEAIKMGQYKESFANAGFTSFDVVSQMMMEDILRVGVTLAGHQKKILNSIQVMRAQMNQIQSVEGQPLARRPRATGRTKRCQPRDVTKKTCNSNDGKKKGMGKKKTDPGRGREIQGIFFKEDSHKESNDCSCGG
The settings on record: at 0.1 µM.

The inhibition is the relative decrease from the control value, in per cent.

Sequence of Epidermal growth factor receptor (Homo sapiens), P00533 [T790M] (P00533 whole entry T790M): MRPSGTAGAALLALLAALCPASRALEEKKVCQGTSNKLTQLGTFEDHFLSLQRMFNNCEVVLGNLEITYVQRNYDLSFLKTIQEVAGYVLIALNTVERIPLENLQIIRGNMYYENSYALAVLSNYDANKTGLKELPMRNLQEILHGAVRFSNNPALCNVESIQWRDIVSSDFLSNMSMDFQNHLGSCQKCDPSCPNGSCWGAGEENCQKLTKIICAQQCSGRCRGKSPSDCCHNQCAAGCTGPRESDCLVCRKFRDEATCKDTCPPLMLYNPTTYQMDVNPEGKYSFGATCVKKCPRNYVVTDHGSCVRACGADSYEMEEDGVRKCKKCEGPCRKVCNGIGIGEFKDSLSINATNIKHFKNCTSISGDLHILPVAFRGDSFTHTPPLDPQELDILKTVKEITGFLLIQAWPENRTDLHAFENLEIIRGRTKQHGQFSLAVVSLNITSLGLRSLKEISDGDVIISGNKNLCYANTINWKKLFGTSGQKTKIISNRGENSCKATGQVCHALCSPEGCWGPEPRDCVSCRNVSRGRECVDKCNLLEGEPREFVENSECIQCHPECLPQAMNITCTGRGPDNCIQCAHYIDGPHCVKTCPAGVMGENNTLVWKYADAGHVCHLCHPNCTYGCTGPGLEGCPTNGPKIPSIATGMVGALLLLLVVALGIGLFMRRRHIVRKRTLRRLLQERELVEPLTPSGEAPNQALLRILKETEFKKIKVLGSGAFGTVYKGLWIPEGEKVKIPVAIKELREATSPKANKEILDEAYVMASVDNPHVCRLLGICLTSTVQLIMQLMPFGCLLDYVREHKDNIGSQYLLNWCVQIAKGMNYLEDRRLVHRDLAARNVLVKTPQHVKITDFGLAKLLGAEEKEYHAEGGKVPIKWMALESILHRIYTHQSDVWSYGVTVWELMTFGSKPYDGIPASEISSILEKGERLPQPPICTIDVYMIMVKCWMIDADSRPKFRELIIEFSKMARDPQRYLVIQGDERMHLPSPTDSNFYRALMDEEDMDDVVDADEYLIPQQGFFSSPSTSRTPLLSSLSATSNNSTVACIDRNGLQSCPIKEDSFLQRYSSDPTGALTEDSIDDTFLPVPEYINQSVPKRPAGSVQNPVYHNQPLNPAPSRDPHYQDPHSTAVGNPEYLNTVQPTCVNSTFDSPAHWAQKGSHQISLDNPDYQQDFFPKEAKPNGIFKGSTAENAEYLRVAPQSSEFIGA
Sequence of Epidermal growth factor receptor (Homo sapiens), P00533 [L858R,T790M] (P00533 whole entry T790M/L858R, looked up): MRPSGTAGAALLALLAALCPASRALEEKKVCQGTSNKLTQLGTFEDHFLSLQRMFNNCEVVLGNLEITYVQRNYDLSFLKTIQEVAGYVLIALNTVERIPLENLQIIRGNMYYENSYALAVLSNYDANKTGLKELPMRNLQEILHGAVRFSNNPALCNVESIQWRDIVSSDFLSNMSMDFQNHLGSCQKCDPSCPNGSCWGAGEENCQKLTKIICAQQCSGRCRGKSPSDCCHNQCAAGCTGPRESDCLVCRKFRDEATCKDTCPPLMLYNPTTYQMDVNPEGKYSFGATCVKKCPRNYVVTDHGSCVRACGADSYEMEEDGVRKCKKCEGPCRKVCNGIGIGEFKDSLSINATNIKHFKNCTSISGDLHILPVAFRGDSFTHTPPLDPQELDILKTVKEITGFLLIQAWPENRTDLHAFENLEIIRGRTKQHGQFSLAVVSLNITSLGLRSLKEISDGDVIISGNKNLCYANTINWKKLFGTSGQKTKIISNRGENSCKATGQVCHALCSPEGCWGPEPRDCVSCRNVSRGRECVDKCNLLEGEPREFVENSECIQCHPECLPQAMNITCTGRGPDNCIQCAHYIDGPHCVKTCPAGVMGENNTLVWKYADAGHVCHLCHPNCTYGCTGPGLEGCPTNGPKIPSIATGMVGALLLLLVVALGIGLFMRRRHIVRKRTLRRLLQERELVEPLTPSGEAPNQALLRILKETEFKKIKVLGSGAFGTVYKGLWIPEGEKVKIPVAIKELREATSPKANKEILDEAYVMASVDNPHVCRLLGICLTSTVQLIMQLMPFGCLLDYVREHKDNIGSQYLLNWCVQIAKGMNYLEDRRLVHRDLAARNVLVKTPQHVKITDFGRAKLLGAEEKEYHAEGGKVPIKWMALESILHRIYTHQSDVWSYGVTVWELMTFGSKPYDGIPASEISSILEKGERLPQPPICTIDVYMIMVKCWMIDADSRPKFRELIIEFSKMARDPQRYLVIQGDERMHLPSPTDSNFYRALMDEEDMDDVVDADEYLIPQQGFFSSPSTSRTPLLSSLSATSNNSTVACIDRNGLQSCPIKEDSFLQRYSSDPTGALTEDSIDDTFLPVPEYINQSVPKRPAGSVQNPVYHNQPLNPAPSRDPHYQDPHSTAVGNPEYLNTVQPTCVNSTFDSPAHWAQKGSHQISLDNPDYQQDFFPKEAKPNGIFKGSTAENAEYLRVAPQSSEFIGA
Sequence of Ephrin type-A receptor 4 (Homo sapiens) (P54764 whole entry): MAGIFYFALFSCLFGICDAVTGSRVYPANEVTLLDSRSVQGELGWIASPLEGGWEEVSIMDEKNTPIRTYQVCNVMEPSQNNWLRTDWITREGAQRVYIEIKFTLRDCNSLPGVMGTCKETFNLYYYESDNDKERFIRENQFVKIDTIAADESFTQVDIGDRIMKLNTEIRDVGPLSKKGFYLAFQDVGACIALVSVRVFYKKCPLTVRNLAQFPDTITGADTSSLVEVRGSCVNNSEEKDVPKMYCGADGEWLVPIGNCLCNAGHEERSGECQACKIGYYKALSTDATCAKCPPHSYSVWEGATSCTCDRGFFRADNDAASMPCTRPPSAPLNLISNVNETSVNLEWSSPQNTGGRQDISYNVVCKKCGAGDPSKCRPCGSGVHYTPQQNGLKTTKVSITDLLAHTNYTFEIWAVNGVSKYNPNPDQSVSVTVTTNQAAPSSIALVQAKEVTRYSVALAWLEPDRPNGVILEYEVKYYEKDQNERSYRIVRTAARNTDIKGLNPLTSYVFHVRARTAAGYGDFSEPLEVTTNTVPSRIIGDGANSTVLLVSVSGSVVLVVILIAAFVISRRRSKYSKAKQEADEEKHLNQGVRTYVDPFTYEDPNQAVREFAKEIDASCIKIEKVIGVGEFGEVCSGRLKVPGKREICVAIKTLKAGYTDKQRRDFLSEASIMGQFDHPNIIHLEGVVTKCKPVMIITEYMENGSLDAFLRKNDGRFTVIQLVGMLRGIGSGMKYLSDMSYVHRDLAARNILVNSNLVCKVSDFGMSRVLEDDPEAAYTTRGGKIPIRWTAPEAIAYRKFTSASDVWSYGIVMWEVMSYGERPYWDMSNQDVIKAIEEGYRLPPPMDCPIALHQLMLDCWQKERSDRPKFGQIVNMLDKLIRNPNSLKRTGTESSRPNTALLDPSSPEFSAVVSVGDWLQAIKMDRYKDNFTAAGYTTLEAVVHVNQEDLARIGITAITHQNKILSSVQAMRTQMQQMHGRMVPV
Sequence of Epidermal growth factor receptor (Homo sapiens), P00533 [L861Q] (P00533 whole entry L861Q): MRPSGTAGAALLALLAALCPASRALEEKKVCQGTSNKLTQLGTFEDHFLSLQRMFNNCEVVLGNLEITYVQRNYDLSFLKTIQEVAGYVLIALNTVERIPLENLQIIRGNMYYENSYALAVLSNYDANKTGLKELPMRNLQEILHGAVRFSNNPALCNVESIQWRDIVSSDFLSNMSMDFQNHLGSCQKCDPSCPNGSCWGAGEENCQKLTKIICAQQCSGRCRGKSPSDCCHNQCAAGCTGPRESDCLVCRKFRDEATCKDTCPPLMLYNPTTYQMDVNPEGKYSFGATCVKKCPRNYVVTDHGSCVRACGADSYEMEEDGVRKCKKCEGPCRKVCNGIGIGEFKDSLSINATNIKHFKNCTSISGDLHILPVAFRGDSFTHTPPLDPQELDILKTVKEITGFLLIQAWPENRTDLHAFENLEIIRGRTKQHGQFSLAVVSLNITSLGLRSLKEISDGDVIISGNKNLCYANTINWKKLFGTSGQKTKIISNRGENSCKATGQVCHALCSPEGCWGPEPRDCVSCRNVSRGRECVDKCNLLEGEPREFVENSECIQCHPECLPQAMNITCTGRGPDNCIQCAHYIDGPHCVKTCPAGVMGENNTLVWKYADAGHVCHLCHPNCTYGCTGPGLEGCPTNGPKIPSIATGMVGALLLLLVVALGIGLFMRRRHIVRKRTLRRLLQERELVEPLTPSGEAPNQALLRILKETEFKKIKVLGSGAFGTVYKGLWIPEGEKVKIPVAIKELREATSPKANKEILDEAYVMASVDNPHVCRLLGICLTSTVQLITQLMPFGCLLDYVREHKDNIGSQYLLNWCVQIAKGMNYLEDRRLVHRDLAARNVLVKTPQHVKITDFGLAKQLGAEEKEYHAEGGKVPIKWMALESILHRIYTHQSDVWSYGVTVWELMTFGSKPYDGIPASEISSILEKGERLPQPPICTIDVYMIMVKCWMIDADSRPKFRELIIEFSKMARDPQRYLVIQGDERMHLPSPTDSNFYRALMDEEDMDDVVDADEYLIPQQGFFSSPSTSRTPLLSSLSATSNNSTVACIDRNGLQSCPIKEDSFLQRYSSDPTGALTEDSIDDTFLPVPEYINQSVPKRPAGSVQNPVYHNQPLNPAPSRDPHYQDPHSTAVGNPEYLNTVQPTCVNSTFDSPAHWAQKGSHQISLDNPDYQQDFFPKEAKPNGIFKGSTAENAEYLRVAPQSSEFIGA
Sequence of Tyrosine-protein kinase CSK (Homo sapiens) (P41240 2-450 limits assumed): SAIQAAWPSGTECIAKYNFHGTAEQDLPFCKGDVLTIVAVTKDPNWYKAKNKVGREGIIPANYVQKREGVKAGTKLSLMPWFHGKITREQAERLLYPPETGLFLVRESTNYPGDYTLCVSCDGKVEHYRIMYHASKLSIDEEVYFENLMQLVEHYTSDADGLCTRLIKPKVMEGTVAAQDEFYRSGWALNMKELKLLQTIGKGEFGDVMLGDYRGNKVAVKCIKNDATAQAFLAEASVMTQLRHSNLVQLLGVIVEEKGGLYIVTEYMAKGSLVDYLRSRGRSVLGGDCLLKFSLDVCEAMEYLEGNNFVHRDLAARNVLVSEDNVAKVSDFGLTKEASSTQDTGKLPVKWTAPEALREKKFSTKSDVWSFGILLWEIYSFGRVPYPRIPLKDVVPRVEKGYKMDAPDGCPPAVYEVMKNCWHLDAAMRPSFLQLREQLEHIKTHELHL

`CN1CCC(n2cnc(-c3ccc(F)cc3)c2-c2ccnc(NCCO)n2)CC1`: the inhibition came out at 8.66% in [1]; 2.1% in assay [2]; 3.08% in assay [3]; 0.6% in [4]; 6.58% in assay [5]; 0.99% in assay [6]. In addition, the inhibition in assay [7] was 11%; in [8], 4.45%; in assay [9] it was 5.89%; in assay [10], 3.52%; in assay [11], 4.06%; in [12], 1.79%. Moreover, the inhibition in assay [13] was 5.98%; in assay [14], 2.31%; in assay [15] it was -0.04%; in [16], 5.3%; in [17], 5.33%; in assay [18], 7.76%. Besides, the inhibition in [19] is 14.7%; in [20], 8.26%.

`CS(=O)(=O)Nc1ccc(-c2cc(-c3ccccc3)cc(C(N)=O)c2N)cc1`: the inhibition in assay [1] was 1.29%; in [2], -0.17%; in [3] it was 1.14%; in [4] it was 11.5%; in assay [5], 17.2%; in [6], 1.51%. In addition, the inhibition was 1.89% in [7]; 0.77% in assay [8]; 5.17% in [9]; -0.83% in assay [10]; -0.33% in assay [11]; 1.11% in assay [12]. Further, the inhibition was 1.75% in assay [13]; -3.41% in assay [14]; -2.62% in assay [15]; 0.48% in assay [16]; -0.2% in [17]; 1.75% in assay [18]. Besides, the inhibition was found to be 4.07% in assay [19] and 6.68% in assay [20].

As to `CCOc1ccc2c(-c3ccnc(Nc4cc(OC)cc(C(F)(F)F)c4)n3)cnn2n1`, the inhibition in assay [1] is 0.11%; in [2], -0.19%; in assay [3], 1.4%; in assay [4], 2.81%; in assay [5], 5.28%; in assay [6], 2.28%. Further, the inhibition came out at 3.23% in [7]; 1.52% in [8]; 2.39% in [9]; 0.36% in assay [10]; 0.47% in assay [11]; 0.87% in [12]. Also, the inhibition was -2.16% in assay [13]; -2.58% in assay [14]; -0.79% in assay [15]; -0.82% in assay [16]; 1.98% in assay [17]; 2.94% in [18]. For the same molecule, the figures for the inhibition in assay [19] and in [20] were 6.63% and 3.54%, respectively.

On to `CS(=O)(=O)Nc1ccc(-c2ccc3c(NC(=O)C4CC4)n[nH]c3c2)cc1`, for which the inhibition in [1] was 0.41%; in [2] it was 1.42%; in assay [3] it was 0.51%; in assay [4] it was -0.2%; in assay [5], 2.27%; in [6], 2.52%. The inhibition in [7] was -0.4%; in assay [8], 2.28%; in assay [9], -2.37%; in [10] it was 2.21%; in assay [11] it was 0.23%; in [12], 0.3%. The inhibition was found to be 0.93% in assay [13]; 2.88% in assay [14]; 1.54% in assay [15]; 5.15% in assay [16]; 4.1% in assay [17]; 5.41% in [18]. Further, the inhibition in assay [19] is 1.08%; in [20] it was 9.15%.

For `N#Cc1cccc(Nc2ncc(-c3ccccc3)o2)c1`, the inhibition in [1] is 5.14%; in [2], 2.3%; in assay [3], 2.59%; in [4], -0.19%; in [5], 2.05%; in assay [6], 2.09%. Further, the inhibition worked out at 2.9% in [7]; 3.59% in assay [8]; 2.98% in assay [9]; 1.65% in assay [10]; 3.24% in assay [11]; 0.29% in assay [12]. Moreover, the inhibition in assay [13] was found to be 3.37%; in assay [14], 1.14%; in [15], 0.54%; in assay [16] it was 2.39%; in assay [17] it was 1.84%; in assay [18] it was 6.35%. For the same molecule, the inhibition in assay [19] turned out to be 8.39%; in assay [20] it was 2.84%.

Regarding `CNC(=O)c1ncccc1Nc1nc(Nc2cc3c(cc2OC)CCCN3C(=O)CN(C)C)nc2[nH]ccc12`, the inhibition was 2.18% in assay [1]; 2.33% in assay [2]; 3.8% in assay [3]; 1.65% in assay [4]; 7.76% in [5]; 4.57% in [6]. Also, the inhibition in [7] came out at 22.4%; in assay [8], 4.79%; in [9], 7.78%; in [10], 13.2%; in assay [11], 54.4%; in [12] it was 43.7%. The inhibition turned out to be 80.5% in assay [13]; 0.62% in assay [14]; 0.22% in assay [15]; 5.44% in [16]; 5.06% in [17]; 7.88% in [18]. The inhibition came to 7.89% in assay [19] and 8.66% in assay [20].
